# Test system: Plasmodium falciparum
# Assay: GSK_TCMDC: Inhibition of Plasmodium falciparum Dd2 in whole red blood cells, using parasite LDH activity as an index of growth. Test compounds present at 2uM
# Type: functional
row,SMILES,Inhibition
1,CC(C)NCc1ccc(-c2cccc(-c3nc4cc(F)ccc4[nH]3)c2)cc1.O=C(O)C(F)(F)F,96%
2,Cn1cnc2nc(NCCc3ccccc3)nc(NCc3cccc4ccccc34)c21,98%
3,Fc1ccc2[nH]c(-c3ccc(-c4ccc(CNCCc5ccncc5)cc4)s3)nc2c1.O=C(O)C(F)(F)F,100%
4,Cc1ccc(S(C)(=O)=O)cc1/C=C/C(=O)O,1%
5,Oc1cccc(/C=N/Nc2ccnc3cc(Cl)ccc23)c1,95%
6,COc1ccc(C2C(C(=O)Nc3ccc4c(c3)OCO4)c3cc(OC)c(OC)cc3C(=O)N2C)cc1 (centres undefined),54%
7,CCCC(C)NC[C@@H](O)[C@H](Cc1ccccc1)NC(=O)c1cc(C2CCCC2)cc(N2CCCCS2(=O)=O)c1.Cl (some centres undefined),99%
8,CCN(CC)CCNc1ccnc2c3ccccc3n(C)c12,99%
9,Cc1ccc(/C=C2/SC(=Nc3ccccc3)NC2=O)c(C)c1,90%
10,CCOc1cc(C(=O)N[C@@H](Cc2ccccc2)[C@H](O)CNCc2cc(OC)cc(OC)c2)cc(N2CCCCS2(=O)=O)c1.Cl,98%
11,CN1CCC(N(C)C(=O)C=Cc2cn(-c3ccccc3)nc2-c2cc3ccccc3o2)CC1.Cl,5%
12,O=C(O)C(F)(F)F.c1cc(CN2CCN(c3ccncc3)CC2)cc(-c2cccc(-c3nc4ccccc4[nH]3)c2)c1,98%
13,CCOc1cc(C)ccc1C1CCN(CCCCNC(=O)c2cccc(-c3ccc(C(F)(F)F)cc3)c2)CC1,55%
14,O=C(c1cccs1)N1N=C(c2cccs2)CC1c1cccc([N+](=O)[O-])c1 (centres undefined),27%
